Among the data in PubChem BioAssay (NCI) are growth inhibition values, retold here.

The panel holds about 79,000 compounds, 15% with a hit somewhere; the sample as a whole holds those more often. Unmarked numbers belong to inactive results. Activity calls are given as the source filed them. Rule as the data show it: active = growth inhibition above about 70%; inactive = the rest.

The nature of test [1]: NCI Yeast Anticancer Drug Screen. Data for the rad50 strain (AID 155).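 Also: 0% = growth of vehicle-only cultures of the same strain.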 Particulars: S. cerevisiae rad50 strain growth inhibition, stronger effect = higher value. Summed up:
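A DNA repair-deficient yeast mutant serves as the test organism; compound-induced growth inhibition is calculated against vehicle-treated cells.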

Test [2] is described as follows: NCI Yeast Anticancer Drug Screen. Data for the mec2-1 strain (AID 157). Particulars: S. cerevisiae mec2-1 strain, stronger effect = higher value. An outline of the steps: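 Yeast mec2-1 mutant treated with compound. Readout: growth inhibition vs vehicle controls.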
Test [3] in a line: NCI Yeast Anticancer Drug Screen. Data for the sgs1 mgt1 strain (AID 161).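 Also: 0% = growth of cultures given vehicle only.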 As to conditions: S. cerevisiae sgs1 mgt1 strain, stronger effect = higher value. Summed up:
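Genetically altered yeast, compound exposure, growth inhibition relative to vehicle.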

A short description of test [4]: NCI Yeast Anticancer Drug Screen. Data for the cln2 rad14 strain (AID 165).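 Also: 0% = growth equal to vehicle treated cultures.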 Particulars: S. cerevisiae cln2 rad14 strain, stronger effect = higher value. An outline of the steps:
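cln2 rad14 yeast strain; compound exposure; growth inhibition read vs vehicle controls.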

A short description of test [5]: NCI Yeast Anticancer Drug Screen. Data for the bub3 strain (AID 167). As to conditions: S. cerevisiae bub3 mutant strain, stronger effect = higher value. Summed up:
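Inhibition values come from growth of compound-treated mutant yeast normalised to vehicle-treated controls.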

Test [6] is described as follows: NCI Yeast Anticancer Drug Screen. Data for the mlh1 rad18 strain (AID 175). Particulars: S. cerevisiae mlh1 rad18 strain growth inhibition, stronger effect = higher value. Summed up:
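Yeast w/ defined DNA-repair lesions; compound exposure; growth vs vehicle controls → % inhibition.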

Setting [7] is: at 5.0 µM (retest, dose inferred, filed as 0.5).
The mark [8] stands for this setting: at 50.0 µM (retest, dose inferred, filed as 5.0).

`CSc1c(S(C)=O)c2ccccc2n1C` (configuration not stated): the growth inhibition is 20% in test [1] (setting [7]); 17% in test [1] (setting [8]); -20.6% in test [1] (at 50.0 µM); 22% in test [2] (setting [7]); 27% in test [2] (setting [8]); -13.2% in test [2] (at 50.0 µM). The growth inhibition in test [3] (setting [7]) was 12%; in test [3] (setting [8]), 11%; in test [3] (at 50.0 µM), -22.2%; in test [4] (setting [7]) it was 25%; in test [4] (setting [8]), 17%; in test [4] (at 50.0 µM) it was -6.4%. The growth inhibition in test [5] (setting [7]) was 3%; in test [5] (setting [8]), 8%; in test [5] (at 50.0 µM) it was -39.5%; in test [6] (setting [7]), 27%; in test [6] (setting [8]), 20%; in test [6] (at 50.0 µM), -26.4%.

With `Cc1ccc(S(=O)(=O)N/N=C2/CC[C@H](C(C)(C)C)C[C@@H]2C)cc1`, the growth inhibition in test [1] (setting [7]) is 9%; in test [1] (setting [8]), 96% (active); in test [1] (at 50.0 µM), 86.2% (active); in test [2] (setting [7]), -15%; in test [2] (setting [8]), 97% (active); in test [2] (at 50.0 µM), 90% (active). Also, the growth inhibition in test [3] (setting [7]) was -2%; in test [3] (setting [8]), 98% (active); in test [3] (at 50.0 µM), 77.4% (active); in test [4] (setting [7]) it was -35%; in test [4] (setting [8]) it was 85% (active); in test [4] (at 50.0 µM), 87.7% (active). Moreover, the growth inhibition in test [5] (setting [7]) was -18%; in test [5] (setting [8]), 97% (active); in test [5] (at 50.0 µM), 84.7% (active); in test [6] (setting [7]), -1%; in test [6] (setting [8]), 98% (active); in test [6] (at 50.0 µM), 76.3% (active).

Regarding `Cc1cc(N)cc(C)c1-c1c(N)cc(Br)cc1Br`, the growth inhibition in test [1] (setting [7]) was -1%; in test [1] (setting [8]), -10%; in test [1] (at 50.0 µM), 98.1% (active); in test [2] (setting [7]), -3%; in test [2] (setting [8]), -6%; in test [2] (at 50.0 µM), 97.5% (active). Moreover, the growth inhibition in test [3] (setting [7]) was -4%; in test [3] (setting [8]), -9%; in test [3] (at 50.0 µM) it was 98.3% (active); in test [4] (setting [7]), 1%; in test [4] (setting [8]), -10%; in test [4] (at 50.0 µM), 96.6% (active). Also, the growth inhibition in test [5] (setting [7]) is -7%; in test [5] (setting [8]), -13%; in test [5] (at 50.0 µM) it was 98.1% (active); in test [6] (setting [7]) it was -2%; in test [6] (setting [8]), -9%; in test [6] (at 50.0 µM), 97.9% (active).

As to `Cc1ccc(C)c([N+](=O)[O-])c1`, the growth inhibition is -2% in test [1] (setting [7]); 11% in test [1] (setting [8]); 51.1% in test [1] (at 50.0 µM); 1% in test [2] (setting [7]); -2% in test [2] (setting [8]); 17.6% in test [2] (at 50.0 µM). Also, the growth inhibition is -1% in test [3] (setting [7]); -2% in test [3] (setting [8]); 13.8% in test [3] (at 50.0 µM); 1% in test [4] (setting [7]); 1% in test [4] (setting [8]); -7.1% in test [4] (at 50.0 µM). Further, the growth inhibition in test [5] (setting [7]) is -1%; in test [5] (setting [8]), 1%; in test [5] (at 50.0 µM) it was 6.25%; in test [6] (setting [7]), 0%; in test [6] (setting [8]), 12%; in test [6] (at 50.0 µM), 28.2%.

Regarding `CCCC(O)CNCc1ccc(N(C)C)cc1` (configuration not stated), the growth inhibition in test [1] (setting [7]) is -2%; in test [1] (setting [8]), 7%; in test [1] (at 50.0 µM), 30.1%; in test [2] (setting [7]), -3%; in test [2] (setting [8]), 6%; in test [2] (at 50.0 µM) it was -4.1%. Besides, the growth inhibition in test [3] (setting [7]) was -3%; in test [3] (setting [8]), -29%; in test [3] (at 50.0 µM), 75.6% (active); in test [4] (setting [7]) it was 6%; in test [4] (setting [8]) it was 3%; in test [4] (at 50.0 µM), 63.9%. The growth inhibition was -1% in test [5] (setting [7]); 5% in test [5] (setting [8]); 46.7% in test [5] (at 50.0 µM); -17% in test [6] (setting [7]); 16% in test [6] (setting [8]); 41.8% in test [6] (at 50.0 µM).

On to `C=CC(=O)NC(C)C`, for which the growth inhibition is 1% in test [1] (setting [7]); 6% in test [1] (setting [8]); 74.7% (active) in test [1] (at 50.0 µM); 0% in test [2] (setting [7]); 2% in test [2] (setting [8]); -3.7% in test [2] (at 50.0 µM). Besides, the growth inhibition was 1% in test [3] (setting [7]); 4% in test [3] (setting [8]); 19.4% in test [3] (at 50.0 µM); -1% in test [4] (setting [7]); 1% in test [4] (setting [8]); 16.7% in test [4] (at 50.0 µM). For the same molecule, the growth inhibition in test [5] (setting [7]) was -2%; in test [5] (setting [8]) it was -4%; in test [5] (at 50.0 µM), 5.8%; in test [6] (setting [7]), 0%; in test [6] (setting [8]), 9%; in test [6] (at 50.0 µM), 40.3%.

Regarding `Cc1c(Cl)cc2[nH]c(C(F)(F)F)nc2c1Cl`, the growth inhibition is 3% in test [1] (setting [7]); 66% in test [1] (setting [8]); 63% in test [1] (at 50.0 µM); 8% in test [2] (setting [7]); 76% (active) in test [2] (setting [8]); 75.2% (active) in test [2] (at 50.0 µM). Further, the growth inhibition is 3% in test [3] (setting [7]); 79% (active) in test [3] (setting [8]); 71.2% (active) in test [3] (at 50.0 µM); 10% in test [4] (setting [7]); 71% (active) in test [4] (setting [8]); 65.1% in test [4] (at 50.0 µM). Also, the growth inhibition was 2% in test [5] (setting [7]); 56% in test [5] (setting [8]); 41.5% in test [5] (at 50.0 µM); 3% in test [6] (setting [7]); 72% (active) in test [6] (setting [8]); 70.5% (active) in test [6] (at 50.0 µM).

For the molecule `Cc1nc(C(N)=S)sc1C(=O)CC(=O)C(=O)Nc1nc2ccccc2[nH]1`, the growth inhibition in test [1] (setting [7]) was 10%; in test [1] (setting [8]), -9%; in test [1] (at 50.0 µM), -7.35%; in test [2] (setting [7]), 11%; in test [2] (setting [8]), 24%; in test [2] (at 50.0 µM) it was 23.1%. The growth inhibition in test [3] (setting [7]) is 13%; in test [3] (setting [8]) it was -110%; in test [3] (at 50.0 µM) it was -24.9%; in test [4] (setting [7]) it was 7%; in test [4] (setting [8]) it was 3%; in test [4] (at 50.0 µM), 2.85%. Besides, the growth inhibition was 11% in test [5] (setting [7]); -7% in test [5] (setting [8]); 1.75% in test [5] (at 50.0 µM); 12% in test [6] (setting [7]); 25% in test [6] (setting [8]); -42.5% in test [6] (at 50.0 µM).

`CCCCCOCC(=O)OC`: the growth inhibition in test [1] (setting [7]) is -1%; in test [1] (setting [8]), 13%; in test [1] (at 50.0 µM), -1.9%; in test [2] (setting [7]), 0%; in test [2] (setting [8]), 5%; in test [2] (at 50.0 µM), -11.6%. Besides, the growth inhibition in test [3] (setting [7]) is -1%; in test [3] (setting [8]) it was 5%; in test [3] (at 50.0 µM), -16.2%; in test [4] (setting [7]), 2%; in test [4] (setting [8]), 0%; in test [4] (at 50.0 µM) it was 44.2%. Also, the growth inhibition was 0% in test [5] (setting [7]); 7% in test [5] (setting [8]); -1.3% in test [5] (at 50.0 µM); 2% in test [6] (setting [7]); 7% in test [6] (setting [8]); -15.1% in test [6] (at 50.0 µM).
